Screening results deposited in PubChem BioAssay by National Center for Advancing Translational Sciences (NCATS).
TRPV1 ag = agonists of human vanilloid receptor 1 (TRPV1) | Q8NER1 | TRPV1-expressing cells, Fluo-8 calcium influx, agonist mode | activation, % at 8.33 µM | 320,000 compounds, 0.19% hits; in the data active = activation above about 80%; inconclusive = between about 30% and that limit
Target sequence (Q8NER1 whole entry, looked up): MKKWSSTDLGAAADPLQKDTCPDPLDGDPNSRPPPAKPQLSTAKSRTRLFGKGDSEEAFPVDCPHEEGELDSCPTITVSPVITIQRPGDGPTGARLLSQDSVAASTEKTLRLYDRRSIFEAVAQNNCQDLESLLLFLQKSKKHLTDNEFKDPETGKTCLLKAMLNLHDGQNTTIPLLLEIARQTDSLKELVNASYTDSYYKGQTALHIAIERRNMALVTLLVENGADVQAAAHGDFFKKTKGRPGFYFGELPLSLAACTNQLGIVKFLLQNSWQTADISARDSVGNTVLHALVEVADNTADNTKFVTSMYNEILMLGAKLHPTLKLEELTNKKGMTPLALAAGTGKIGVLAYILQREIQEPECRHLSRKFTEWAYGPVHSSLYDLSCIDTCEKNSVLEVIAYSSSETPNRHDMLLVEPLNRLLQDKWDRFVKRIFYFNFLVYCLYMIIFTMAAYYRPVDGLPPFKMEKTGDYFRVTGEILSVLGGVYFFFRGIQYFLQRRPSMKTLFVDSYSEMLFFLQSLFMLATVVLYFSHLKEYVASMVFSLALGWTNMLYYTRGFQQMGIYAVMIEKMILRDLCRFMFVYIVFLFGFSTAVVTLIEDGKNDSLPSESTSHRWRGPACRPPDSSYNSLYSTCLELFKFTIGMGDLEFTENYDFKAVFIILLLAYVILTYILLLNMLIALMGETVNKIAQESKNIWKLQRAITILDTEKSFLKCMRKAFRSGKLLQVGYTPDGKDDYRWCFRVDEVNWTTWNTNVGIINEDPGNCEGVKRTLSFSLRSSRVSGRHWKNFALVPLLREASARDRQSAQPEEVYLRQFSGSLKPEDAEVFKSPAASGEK
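Fluo-8 calcium influx in TRPV1-expressing cells, kinetic read (ex 480/em 520 nm). Compound added and read 3 min for agonist activity, followed by capsaicin at EC20 final and 2 min further read for enhancement.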
RXFP1 antagonist = RXFP1 (human) relaxin receptor antagonism; HEK293-RXFP1, relaxin-stimulated cAMP HTRF, 30 min; stronger effect = lower value; 350,000 compounds, 0.59% hits; activity change, negative = inhibition, % at 57.5 µM;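 active = activity change of -60% or lower, but not beyond a set lower limit; inconclusive = change between -60% and -40%, or beyond the set limit; inactive = change above -40%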
gsp ag = activates gsp, the McCune-Albright syndrome mutation; 340,000 compounds, 0.13% hits; gsp mutant cells, cAMP HTRF, 30 min; AID 624287; Potency, µM (titrated, usually from 76.9 µM), usual class: activators; active = well fitted activation curve with a large enough effect; inconclusive = small, poorly fitted or top-dose-only effect, or another doubt; inactive = no such curve, though single readings can be large or run the other way; cell line not stated here;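 also: phosphodiesterase inhibitor Ro 20-1724 added with compounds to block cAMP breakdown; nearly all actives have a fitted effect of over 60% in size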
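Cells in DMEM/10% FBS with G418 were pretreated with compounds in DMSO plus […] (300 uM stock) for 30 min at 37C. cAMP was measured by HTRF (cAMP-d2 plus anti-cAMP antibody-K) after 30 min at room temperature.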
RXFP1 ag = agonists of human relaxin receptor RXFP1 | Q9HBX9 | 370,000 compounds, 0.3% hits | Potency, µM (series often up to 57.5 µM), usual class: activators | HEK293T-RXFP1 cAMP TR-FRET, 30 min; response scale: percent of porcine relaxin response, buffer zero; active = well fitted activation curve with a large enough effect; inconclusive = small, poorly fitted or top-dose-only effect; also: nearly all actives have a fitted effect of over 60% in size
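HEK293T cells stably expressing RXFP1 were pretreated with the PDE4 inhibitor Ro 20174, exposed to compounds for 30 min at 37C, lysed, and cAMP was read by TR-FRET. Data normalized to buffer (basal) and 29 nM porcine relaxin (100%).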
TRPV1 PAM = human TRPV1 potentiation; TRPV1-expressing cells, Fluo-8 calcium influx, capsaicin EC20 potentiation; potentiation, % at 8.33 µM; 320,000 compounds, 0.02% hits; in the data active = potentiation above about 80%; inconclusive = between about 30% and that limit
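Fluo-8 calcium influx in TRPV1-expressing cells, kinetic read (ex 480/em 520 nm). Compound added and read 3 min for agonist activity, followed by capsaicin at EC20 final and 2 min further read for enhancement.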
gsp antag = antagonists of gsp mutant (McCune-Albright syndrome). gsp-mutant cells, cAMP HTRF, 30 min. Potency, µM (doses to about 76.9 µM), actives largely listed as inhibitors. 340,000 compounds, 0.4% hits. AID 624288; calls by dose curve; cell line not stated here;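 also: intracellular cAMP measured with PDE inhibitor Ro 20-1724 present during compound exposure; nearly all actives have a fitted effect of over 65% in size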
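HTRF cAMP measurement after 30 min RT detection following 30 min, 37C compound treatment alongside […] (added as 300 uM solution) in G418-selected cells seeded at 2000/well and grown 16–24 h.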
A number is an active result; i = inactive; ? = inconclusive; nt = not tested or not shown; [ ] = remark or other dose. The list is not random: actives were taken first. Their share in the collection is about 1.1%.

SMILES	TRPV1 ag	RXFP1 antagonist	gsp ag	RXFP1 ag	TRPV1 PAM	gsp antag
S=C(Nc1cccnc1)Nc1cccc2cnccc12	i	i	i[15.4 µM]	i	i	i
O=C(NCCC1=CCCCC1)c1ccc([N+](=O)[O-])cc1	89	i	i	i	i	i
O=C(O)c1cccc(Nc2nc(-c3cc4ccccc4oc3=O)cs2)c1	i	i	i[15.4 µM]	i	i	35µM
CCCCCCOC(=O)CCc1c(C)nc(N)[nH]c1=O	?	i	i	i	i	i
CC(=O)c1cccc(N(C(=O)c2csnn2)C(C(=O)NC2CCCC2)c2ccccc2)c1 (stereo not given)	i	-80	i	i	i	i
CN1C(=O)/C(=C/c2cccc(Cl)c2)Sc2ccc(C(=O)N3CCCC3)cc21	i	i	i	i	i	8.9µM
COc1ccc(OC)c(NC(=O)C2CCN(S(=O)(=O)c3c(C)noc3/C=C/c3ccc(C)cc3)CC2)c1	nt	nt	nt	i	nt	nt
CC(=O)Nc1ccc(NC(=O)C(c2ccccc2)N2Cc3ccccc3C2=O)cc1 (stereo not given)	nt	i	nt	i	nt	nt
CN(C(=O)Cn1nc(C(=O)O)c2ccccc2c1=O)C1(C#N)CCCCC1	i	i	i	i	i	i
COc1ccc(C(=O)Nc2nc3ccccc3s2)cc1	96	-66	i	i	i	?
CCc1ccc2oc(-c3ccc(NC(=O)c4cccc(Cl)c4Cl)cc3)nc2c1	nt	i	nt	i	nt	nt
Cn1c(CC(=O)Nc2ccccc2Cl)nnc1SCC(=O)NC1=NCCS1	i	i	i[15.4 µM]	i	i	i
CCNC(=S)N1CCC(C(=O)c2ccc(Cl)cc2)CC1	81	i	i	i	i	i
O=C(CCCn1c(=S)[nH]c2ccccc2c1=O)N1CCN(c2cccc(Cl)c2)CC1	i	-89.0	i	i	i	i
CCOC(=O)N1CCN(C(=O)c2ccc3c(=O)n(-c4ccc(OC)cc4)c(=S)[nH]c3c2)CC1	i	i	i	i	i	i
O=C(O)CCSc1ccc2ccccc2n1	i	i	?	18µM	i	i
COc1cc(/C=C2\CCC/C(=C\c3ccc(O)c(OC)c3)C2=O)ccc1O	i	-69	i	i	i	?
O=C(/C=C/c1ccccc1)c1ccccc1	?	nt	nt	i	i	i
COc1cc2nc(SCC(=O)Nc3cccc(C)c3)n3nc(CCn4c(C)nc5ccccc54)nc3c2cc1OC	nt	i	nt	18µM	nt	nt
Cc1ccc(-n2c(=O)c3c4c(sc3n(CC(=O)C(C)(C)C)c2=O)CCCCC4)cc1C	nt	nt	nt	i	nt	nt
CCOC(=O)C1(Cc2ccccc2C(F)(F)F)CCN(C2CCC2)CC1	i	i	i[15.4 µM]	i	i	nt
O=C(N/N=C/c1cc(Br)c(Br)o1)c1cc2ccccc2o1	?	-63	?	i	i	i
CC(=O)c1cccc(NC(=O)C(C)OC(=O)c2ccc(-n3cnnn3)cc2)c1 (stereo not given)	i	i	i	i	i	i
COC(CNC(=O)c1cccc(-n2c(=S)[nH]c3cc(Cl)ccc3c2=O)c1)OC	i	i	i[15.4 µM]	i	i	i
CCC(C(=O)Nc1nccs1)(C(F)(F)F)C(F)(F)F	i	i	i	i	i	32µM
SMILES	TRPV1 ag	RXFP1 antagonist	gsp ag	RXFP1 ag	TRPV1 PAM	gsp antag
Cc1ccc(NC(=O)c2ccc3c(c2)OCO3)cc1Cl	82.8	i	i	i	i	i
COc1ccc(S(=O)(=O)Nc2cccc(S(=O)(=O)N3CCCCC3)c2)cc1	nt	i	?	nt	nt	i
CCCNC(=S)N1CCC(C(=O)c2ccc(Cl)cc2)CC1	?	i	i	i	i	i
Cc1cc2nc3c(=O)n(CCc4ccccc4)c(=O)[nH]c3nc2cc1N	?	i	?	i	i	i
CC1(C)CC(=O)C2=C(C1)NC1=C(C(=O)c3ccccc31)C2c1cc([N+](=O)[O-])ccc1O (stereo not given)	i	i	14µM	?	i	i
O=C1CC(c2ccccc2)CC(O)=C1C=NCc1ccccc1 (stereo not given)	i	i	i	i	i	i
O=C(c1ccc2c(c1)OCO2)N1CCC2(CC1)Oc1ccc(F)cc1C(=O)C21CC(c2cccnc2)=NO1 (stereo not given)	i	nt	nt	i	?	35µM
COc1ccccc1OCCCCN1CCN(C(c2ccccc2)c2ccccc2)CC1	i	-80.2	i[15.4 µM]	i	i	i
Cc1nc2ccccn2c1C(=O)NNC(=S)Nc1ccccc1	i	-89	i	i	i	i
CC(=O)c1ccc(NC(=O)CSc2nnc3ccc(-c4ccccn4)nn23)cc1	i	i	i[15.4 µM]	i	i	i
O=C(NNc1ccc([N+](=O)[O-])cc1[N+](=O)[O-])c1ccco1	i	i	i	i	i	35µM
Cc1nc2ccccc2c2oc(C(=O)NCC3COc4ccccc4O3)cc12 (stereo not given)	i	-84	?	i	i	40µM
Cn1nc(-c2ccccc2)c(N2CCCCC2)cc1=O	?	i	i	i	i	i
O=C(CSc1nc2c([nH]c3ccccc32)c(=O)n1-c1ccccc1)c1ccccc1	nt	-109	nt	i	nt	nt
CCc1ccc2nc(SCC(=O)Nc3ccccc3N3CCOCC3)c(C#N)cc2c1	i	i	i[15.4 µM]	i	i	i
Cc1cc(=O)[nH]c(SCCCOc2ccc(F)cc2)n1	i	i	i	i	i	?
Cc1ccc(S(=O)(=O)N(C)c2ccc(C)c([N+](=O)[O-])c2)cc1	i	i	i[15.4 µM]	i	80	i
CCN(CC)c1ccc(NC(=O)c2ccc3c(c2)OCO3)cc1	82.9	i	i	i	i	i
c1ccc(CCNCCCOc2cccc3ccccc23)cc1	i	-95	i	i	i	i
O=C(Cn1cncn1)c1ccccc1Br	i	i	i	i	i	i
CCOc1ccccc1C(=O)Nc1ccc(C(=O)c2ccccc2)cc1	i	i	i	i	i	25µM
Cc1ccccc1Oc1nnc(-c2cccs2)c2ccccc12	?	?	i[15.4 µM]	i	i	25µM
CC(C)CCN1C(=O)c2ccc(C(=O)Nc3ccc(Br)cc3C(=O)O)cc2C1=O	i	i	i	i	i	35.5µM
C=CCSC1=Nc2sccc2C2=NC(=O)CN12	i	i	20µM	i	i	i
CC1CCCCC1NC(=O)C(C)N1C(=O)c2ccccc2C1=O (stereo not given)	i	i	i	i	i	i
NC(=O)c1cc[n+](CC2=C(C(=O)[O-])N3C(=O)[C@@H](NC(=O)Cc4cccs4)[C@H]3SC2)cc1	nt	i	nt	nt	nt	nt
Cc1cc2oc(C(=O)N(Cc3ccc(N(C)C)cc3)CC3CCCO3)c(C)c2cc1Cl (stereo not given)	nt	i	nt	i	nt	nt
Cc1[nH]n(-c2ccc([N+](=O)[O-])cc2)c(=O)c1C=NCCN1CCN(C(=O)C(C)C)CC1	i	i	?	25µM	i	i
C=CCN(c1ccccc1C(=O)O)S(=O)(=O)c1ccc(C)cc1	i	i	i[15.4 µM]	i	i	i
CN(C(=O)CSc1nc2ccc(NC(=O)c3cccs3)cc2s1)c1ccccc1	nt	nt	nt	i	nt	nt
